HT1080NT lethal: kills 2HG-producing HT-1080-NT fibrosarcoma cells. HT-1080-NT fibrosarcoma viability, CellTiter-Glo ATP luminescence, 48 h. Potency, µM (doses to about 46.1 µM), without a hit: top-dose activity, negative = less viability, hits mostly cytotoxic. 1.6% of 360,000 active;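 also: NT is the 2HG producing partner of a matched IDH1 knockdown line; potency is read from the fitted curve at half-maximal effect; 0% = DMSO-treated cells and -100% = media-only wells without cells; nearly all actives have a fitted effect of over 55% in size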
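Fibrosarcoma NT cells, 750 per well in 5% FBS RPMI, were exposed to compound for 48 hours. Viability: CellTiter-Glo luminescence.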
DT40 TDP1 no CPT: qHTS for Inhibitors of human tyrosyl-DNA phosphodiesterase 1 (TDP1): qHTS in cells in absence of CPT; DT40 Tdp1-/- hTDP1 cells, no CPT, ATP luminescence, 48 h; Potency, µM (highest dose often 46.2 µM), for the others: top-dose activity change, negative = growth inhibition, hits mostly inhibitors; 15% of 420,000 active; also: potency is read from the fitted curve at half-maximal effect; nearly all actives have a fitted effect of over 55% in size
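A cellular qHTS used chicken DT40 cells lacking endogenous Tdp1 but carrying stably transfected human TDP1. Compounds were applied without camptothecin, and cell growth kinetics were judged by ATP-dependent luminescence after ≥48 hr.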
DT40 TDP1 CPT: growth inhibition of DT40 Tdp1-/-;hTDP1 cells with camptothecin (screen for TDP1 inhibitors). chicken DT40 Tdp1-/-;hTDP1 cells + 20 nM CPT, ATP luminescence, 48 h. Potency, µM (doses to about 46.2 µM), for the others: at the top dose activity change, negative = growth inhibition, most hits filed as inhibitors. 12% of 420,000 active; also: potency is read from the fitted curve at half-maximal effect; nearly all actives have a fitted effect of over 55% in size
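Chicken DT40 Tdp1-/- cells stably complemented with human TDP1 were seeded at 400 cells/well in medium containing 20 nM camptothecin, exposed to pin-transferred compounds, and grown at 37 °C for at least 48 hr. Viability was read as ATP luminescence.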
IL1B secr inh: inflammasome signaling inhibition, IL-1 beta readout | THP-1 LPS/ATP IL-1B secretion, AlphaLISA, 16 h; active compounds read low | 4.7% of 360,000 active | activity change, % at 57.5 µM; in the data active = activity change below about -50%; inconclusive = mostly about -30% to -49%
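Secreted IL-1B measured by AlphaLISA bead assay after 16 h compound exposure of THP-1 cells; compounds (final up to 57.5 uM) added 1 h before LPS (250 ng/mL) and ATP (1.25 mM) stimulation; lower signal means less secretion.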
12-LOX inh: blocks human arachidonate 12S-lipoxygenase | P18054 | Potency, µM (titrated, usually from 108 µM), for inactives: at the highest dose activity change, negative = inhibition, actives largely listed as inhibitors | 1.1% of 580,000 active | purified 12hLO, xylenol orange hydroperoxide absorbance; also: potency is read from the fitted curve at half-maximal effect
Target sequence (P18054 whole entry, looked up): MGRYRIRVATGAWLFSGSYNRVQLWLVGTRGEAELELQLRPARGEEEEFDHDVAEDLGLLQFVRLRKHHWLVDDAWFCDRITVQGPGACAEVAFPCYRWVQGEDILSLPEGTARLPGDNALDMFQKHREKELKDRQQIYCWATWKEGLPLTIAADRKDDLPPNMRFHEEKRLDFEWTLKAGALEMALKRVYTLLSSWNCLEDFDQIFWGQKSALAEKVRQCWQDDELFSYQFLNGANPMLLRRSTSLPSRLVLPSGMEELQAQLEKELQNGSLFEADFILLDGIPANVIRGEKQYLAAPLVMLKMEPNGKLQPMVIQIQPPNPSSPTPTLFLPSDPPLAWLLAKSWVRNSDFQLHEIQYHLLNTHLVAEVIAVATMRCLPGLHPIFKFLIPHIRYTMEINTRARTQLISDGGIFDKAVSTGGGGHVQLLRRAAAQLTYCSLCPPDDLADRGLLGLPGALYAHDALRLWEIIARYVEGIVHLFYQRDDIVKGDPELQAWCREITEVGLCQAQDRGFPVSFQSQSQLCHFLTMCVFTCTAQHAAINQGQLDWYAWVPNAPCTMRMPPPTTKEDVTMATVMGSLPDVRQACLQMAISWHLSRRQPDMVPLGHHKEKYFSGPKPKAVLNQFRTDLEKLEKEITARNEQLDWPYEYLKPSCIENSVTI
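Hydroperoxide product was detected by ferrous iron/xylenol orange as the 573 to 405 nm absorbance ratio. Arachidonic acid at 40 uM (final) was turned over for 30 min at room temperature by 150 nM human 12hLO, pH 7.0 Hepes buffer, after 15 min compound preincubation.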
HT1080 IDH1KD tx: HT-1080 IDH1 knockdown cell toxicity (counter line); HT-1080 IDH1 knockdown viability, ATP luminescence, 48 h; AID 686971; 2% of 360,000 active; Potency, µM (highest dose often 46.1 µM), inactives show at the top dose activity, negative = toxicity, most hits filed as cytotoxic;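 also: potency is read from the fitted curve at half-maximal effect; 0% = DMSO wells and -100% = cell-free medium wells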
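Luminescent ATP read-out (CellTiter-Glo, 10 min at room temperature) after 48 h compound exposure at 37 °C gave viability of IDH1-knockdown HT-1080 cells. Activity was normalised to DMSO and cell-free wells, then fitted as concentration-response curves.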
* hit, by the source's call; ? = inconclusive; . = no result shown; [ ] = another dose, or the depositor's remark. Shown is part of a subset that was picked to be rich in hits. Unless noted, calls follow the shape of the dose curve; as a rule, active = well fitted curve in the direction sought with a large enough effect; inconclusive = small, poorly fitted or top-dose-only effect, or another doubt; inactive = no such curve, though single readings can be large; an effect the other way counts as inactive or inconclusive. Unless noted, % is scaled to controls: 0 for no effect and ±100 for the full control effect.

SMILES | HT1080NT lethal | DT40 TDP1 no CPT | DT40 TDP1 CPT | IL1B secr inh | 12-LOX inh | HT1080 IDH1KD tx
O=[N+]([O-])c1ccccc1S(=O)(=O)Nc1ccc(S(=O)(=O)Nc2nccs2)cc1 | -23.3% | 16.4µM* | ? | -15.7 | ? | -26.3%
c1csc(CNc2ccnc(-c3ccoc3)n2)c1 | . | -25.8% | ? | . | 12.6µM* | .
COc1ccccc1/C=C/c1ccc2cccc(O)c2n1 | -18.4% | ? | ? | 35.9 | ? | ?
CSC1=N/C(=C\C=C\c2ccco2)C(=O)S1 | . | . | . | . | 3.16µM* | .
CC1(C(=O)Nc2ccc(Cl)cc2)Cc2c(-c3cccc(C(N)=O)c3)ccnc2O1 (stereo not drawn) | ? | 5.8µM* | 3.66µM* | 0.0 | -65.4% | 4.61µM*
COc1ccc(C(=O)NCC(c2cccnc2)N2CCc3ccccc32)cc1 (stereo not drawn) | . | ? | 9.2µM* | . | -12.7% | .
COC(=O)c1nn(-c2ccc(OC)cc2)c(=O)cc1O | 2.1% | -1.2% | 16.7% | 14.7 | 1.5% | -0.1%
Cc1ccc2nc(-c3cccc(N)c3)[nH]c2c1 | ? | ? | 14.6µM* | -3.8 | -18.5% | ?
c1ccc(-c2noc(CSc3nnnn3C3CC3)n2)cc1 | . | . | . | . | -0.8% | .
COC(=O)c1cc(NC(=O)c2cccc([N+](=O)[O-])c2C)ccc1Cl | ? | 16.4µM* | -23.9% | -16.9 | 0.6% | -3.7%
COc1ccc(N(C)C(=O)c2cc3c(s2)-c2ccccc2OC3)cc1 | . | ? | ? | . | -14.8% | .
Cc1ccc(C(=O)N(CN2CCCC2=O)c2ccc(F)cc2)cc1C | 22.8% | 25.9µM* | ? | 77.0 | 0.9% | 0.0%
COc1cccc(Nc2nc(-c3sc(NC(=O)c4ccco4)nc3C)cs2)c1 | -15.0% | 23.1µM* | ? | -18.4 | 6.31µM* | -11.2%
CC(O)(c1cccnc1)c1nc(-c2ccc3ccccc3c2)cs1 (stereo not drawn) | ? | 23.1µM* | 20.6µM* | 5.0 | -17.0% | ?
Cc1cc(OCCN2CCN(S(=O)(=O)c3ccccc3F)CC2)ccc1C(C)C | -17.2% | 16.4µM* | 20.6µM* | 0.0 | 0.6% | -14.9%
CCSc1nc(C(F)(F)F)nc2ccccc12 | . | . | . | . | 7.5% | .
O=C1CN(C(=O)CNc2ccccc2C(=O)Nc2ccc(F)cc2)c2ccccc2N1 | . | . | . | . | -1.5% | .
Cc1ccc(NC(=O)CCCn2c(=O)c3cccn3c3cccnc32)c(C)c1 | . | -5.6% | 8.9% | . | -24.5% | .
C=CCn1c(N2CCN(c3ccc(OC)cc3)CC2)nc2c1c(=O)n(C)c(=O)n2C | 5.3% | 18.4µM* | 20.6µM* | -16.3 | 1.3% | -24.1%
Oc1ccc(-c2csc(-c3c[nH]c4ccccc34)n2)c(O)c1 | ? | ? | ? | -17.0 | -23.7% | ?
Cc1ccc(C(=O)N(CN2CCCC2=O)c2ccccc2)cc1C | -9.7% | ? | ? | 20.7 | -8.7% | -0.5%
Cc1cccc2c1-c1sc(C(=O)Nc3ccccc3C(N)=O)cc1CO2 | . | ? | -28.4% | . | ? | .
COc1ccc(C(=O)N2[C@@H]3CC[C@H]2CC(NC(=O)c2ccc(F)cc2)C3)cn1 (stereo partly drawn) | . | . | . | . | -4.0% | .
